Results from PubChem BioAssay AID1159580 (chemical genetic matrix, 2015).
The campaign covered roughly 5,500 compounds. About 2,000 (36%) were called active. Roughly 18% stayed inconclusive and do not appear here. Some of the results follow. Values without a mark were called inactive. No stated cut-off is given here; in the data, active means normalized growth mostly below about 0.91 (no sharp cut-off); inconclusive means no clear call, values can overlap the other calls; inactive means mostly above about 0.92.

Experiment: chemical genetic growth profiling, strain panel (AID 1159580);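 further: tested at 20 µM; growth read once vehicle control cultures reached saturation at 30 °C; 1 = growth at the plate median or of vehicle wells; lower values mean less growth of the strain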
Settings: growth OD
[1] = S. cerevisiae deletion strains, locus YHR030C, strain SLT2, active compounds read low
[2] = S. cerevisiae deletion strains, locus YHR079C, strain IRE1, active compounds read low
[3] = S. cerevisiae deletion strains, locus YJL095W, strain BCK1, active compounds read low
[4] = S. cerevisiae deletion strains, locus YJR066W, strain TOR1, active compounds read low
[5] = S. cerevisiae deletion strains, locus YLR113W, strain HOG1, active compounds read low
[6] = S. cerevisiae deletion strains, locus YNL183C, strain NPR1, active compounds read low
[7] = S. cerevisiae deletion strains, locus YOR231W, strain MKK1, active compounds read low
[8] = S. cerevisiae deletion strains, locus YPL256C, strain CLN2, active compounds read low
[9] = S. cerevisiae deletion strains, locus YDL101C, strain DUN1, active compounds read low
[10] = S. cerevisiae deletion strains, locus YGR078C, strain PAC10, active compounds read low
[11] = S. cerevisiae deletion strains, locus YJR075W, strain HOC1, active compounds read low
[12] = S. cerevisiae deletion strains, locus YMR263W, strain SAP30, active compounds read low
[13] = S. cerevisiae deletion strains, locus YMR307W, strain GAS1, active compounds read low
[14] = S. cerevisiae deletion strains, locus YNL153C, strain GIM3, active compounds read low
[15] = S. cerevisiae deletion strains, locus YNL322C, strain KRE1, active compounds read low
[16] = S. cerevisiae deletion strains, locus YPL055C, strain LGE1, active compounds read low
[17] = S. cerevisiae deletion strains, locus YPL241C, strain CIN2, active compounds read low

In the case of `CC(O)Cn1cnc2c1c(=O)n(C)c(=O)n2C` (centres undefined), the normalized growth [1] is reported as 1.05, the normalized growth [2] is reported as 1.07 and the normalized growth [3] is reported as 1.05. It also gave a normalized growth [4] of 0.991, a normalized growth [5] of 1.04 and a normalized growth [6] of 1. The normalized growth [7] was 1.03 and the normalized growth [8] was 1.04.

`O=C(Nc1ccc(OC(F)(F)F)cc1)Nc1cncc(C(F)(F)F)c1` showed a normalized growth (S. cerevisiae deletion strains, locus YAR019C, strain CDC15, active compounds read low) of 0.987, a normalized growth (S. cerevisiae deletion strains, locus YBL105C, strain PKC1, active compounds read low) of 0.995 and a normalized growth (S. cerevisiae deletion strains, locus YBR135W, strain CKS1, active compounds read low) of 0.989. The normalized growth (S. cerevisiae deletion strains, locus YBR136W, strain MEC1, active compounds read low) was 0.994, the normalized growth (S. cerevisiae deletion strains, locus YBR160W, strain CDC28, active compounds read low) was 0.993 and the normalized growth (S. cerevisiae deletion strains, locus YDL017W, strain CDC7, active compounds read low) was 0.995. The normalized growth (S. cerevisiae deletion strains, locus YDL028C, strain MPS1, active compounds read low) was 0.991, the normalized growth [9] was 1.01 and the normalized growth (S. cerevisiae deletion strains, locus YDL108W, strain KIN28, active compounds read low) was 0.988. The normalized growth (S. cerevisiae deletion strains, locus YDL132W, strain cdc53, active compounds read low) was 0.995, the normalized growth (S. cerevisiae deletion strains, locus YDL214C, strain PRR2, active compounds read low) was 0.913 and the normalized growth (S. cerevisiae deletion strains, locus YDR052C, strain DBF4, active compounds read low) was 0.989. The normalized growth (S. cerevisiae deletion strains, locus YDR054C, strain cdc34, active compounds read low) was 0.996, the normalized growth (S. cerevisiae deletion strains, locus YDR226W, strain ADK1, active compounds read low) was 0.991 and the normalized growth (S. cerevisiae deletion strains, locus YDR477W, strain SNF1, active compounds read low) was 0.943. The normalized growth (S. cerevisiae deletion strains, locus YER123W, strain YCK3, active compounds read low) was 0.884, the normalized growth (S. cerevisiae deletion strains, locus YER133W, strain GLC7, active compounds read low) was 0.93 and the normalized growth (S. cerevisiae deletion strains, locus YFL009W, strain cdc4, active compounds read low) was 0.982. For the same compound, the normalized growth (S. cerevisiae deletion strains, locus YFL029C, strain CAK1, active compounds read low) was 0.991, the normalized growth (S. cerevisiae deletion strains, locus YFR003C, strain YPI1, active compounds read low) was 0.999 and the normalized growth (S. cerevisiae deletion strains, locus YFR019W, strain FAB1, active compounds read low) was 0.911. It also gave a normalized growth (S. cerevisiae deletion strains, locus YFR028C, strain CDC14, active compounds read low) of 0.986, a normalized growth (S. cerevisiae deletion strains, locus YGR040W, strain KSS1, active compounds read low) of 0.941 and a normalized growth (S. cerevisiae deletion strains, locus YGR052W, strain FMP48, active compounds read low) of 0.929. The normalized growth (S. cerevisiae deletion strains, locus YGR092W, strain DBF2, active compounds read low) was 0.919, the normalized growth [1] was 0.822 (active) and the normalized growth [2] was 0.824. For the same compound, the normalized growth (S. cerevisiae deletion strains, locus YHR082C, strain KSP1, active compounds read low) was 0.968, the normalized growth (S. cerevisiae deletion strains, locus YHR205W, strain SCH9, active compounds read low) was 0.888 and the normalized growth (S. cerevisiae deletion strains, locus YIL147C, strain SLN1, active compounds read low) was 0.996. It also gave a normalized growth [3] of 0.877, a normalized growth (S. cerevisiae deletion strains, locus YJL128C, strain PBS2, active compounds read low) of 0.951 and a normalized growth (S. cerevisiae deletion strains, locus YJL157C, strain FAR1, active compounds read low) of 0.923. The normalized growth (S. cerevisiae deletion strains, locus YJR016C, strain ILV3, active compounds read low) was 0.994, the normalized growth (S. cerevisiae deletion strains, locus YJR066W, strain TOR1 (second series), active compounds read low) was 0.88 and the normalized growth [4] was 0.942. For the same compound, the normalized growth (S. cerevisiae deletion strains, locus YKL048C, strain ELM1, active compounds read low) was 0.964, the normalized growth (S. cerevisiae deletion strains, locus YKL067W, strain YNK1, active compounds read low) was 0.916 and the normalized growth (S. cerevisiae deletion strains, locus YKL101W, strain HSL1, active compounds read low) was 0.905. For the same compound, the normalized growth (S. cerevisiae deletion strains, locus YKL193C, strain SDS22, active compounds read low) was 0.996, the normalized growth (S. cerevisiae deletion strains, locus YKL203C, strain TOR2, active compounds read low) was 0.964 and the normalized growth [5] was 0.739 (active). It also gave a normalized growth (S. cerevisiae deletion strains, locus YLR133W, strain CKI1, active compounds read low) of 0.91, a normalized growth (S. cerevisiae deletion strains, locus YLR403W, strain SFP1, active compounds read low) of 0.945 and a normalized growth (S. cerevisiae deletion strains, locus YML070W, strain DAK1, active compounds read low) of 0.89. For the same compound, the normalized growth (S. cerevisiae deletion strains, locus YMR001C, strain CDC5, active compounds read low) was 0.998, the normalized growth (S. cerevisiae deletion strains, locus YMR205C, strain PFK2 (second series), active compounds read low) was 0.927 and the normalized growth (S. cerevisiae deletion strains, locus YMR277W, strain FCP1, active compounds read low) was 0.992. It also gave a normalized growth (S. cerevisiae deletion strains, locus YNL006W, strain LST8, active compounds read low) of 0.99, a normalized growth (S. cerevisiae deletion strains, locus YNL020C, strain ARK1, active compounds read low) of 0.914 and a normalized growth (S. cerevisiae deletion strains, locus YNL161W, strain CBK1, active compounds read low) of 0.971. It also gave a normalized growth [6] of 0.915, a normalized growth (S. cerevisiae deletion strains, locus YNL207W, strain RIO2, active compounds read low) of 0.985 and a normalized growth (S. cerevisiae deletion strains, locus YNL222W, strain SSU72, active compounds read low) of 0.994. It also gave a normalized growth (S. cerevisiae deletion strains, locus YNL307C, strain MCK1 (second series), active compounds read low) of 0.886, a normalized growth (S. cerevisiae deletion strains, locus YOL078W, strain AVO1, active compounds read low) of 0.993 and a normalized growth (S. cerevisiae deletion strains, locus YOL136C, strain PFK27, active compounds read low) of 0.882. For the same compound, the normalized growth (S. cerevisiae deletion strains, locus YOR061W, strain CKA2, active compounds read low) was 0.952, the normalized growth (S. cerevisiae deletion strains, locus YOR119C, strain RIO1, active compounds read low) was 0.995 and the normalized growth [7] was 0.865. The normalized growth (S. cerevisiae deletion strains, locus YOR329C, strain SCD5, active compounds read low) was 0.994, the normalized growth (S. cerevisiae deletion strains, locus YPL031C, strain PHO85, active compounds read low) was 0.921 and the normalized growth (S. cerevisiae deletion strains, locus YPL153C, strain RAD53, active compounds read low) was 0.928. The normalized growth (S. cerevisiae deletion strains, locus YPL204W, strain HRR25, active compounds read low) was 0.892, the normalized growth (S. cerevisiae deletion strains, locus YPL209C, strain IPL1, active compounds read low) was 0.998 and the normalized growth [8] was 0.763 (active). For the same compound, the normalized growth (S. cerevisiae deletion strains, locus YPR025C, strain CCL1, active compounds read low) was 0.994, the normalized growth (S. cerevisiae deletion strains, locus YPR106W, strain ISR1, active compounds read low) was 0.982 and the normalized growth (S. cerevisiae deletion strains, locus YPR111W, strain DBF20, active compounds read low) was 0.969. For the same compound, the normalized growth (S. cerevisiae deletion strains, strain NNK1, active compounds read low) was 0.978 and the normalized growth (S. cerevisiae deletion strains, strain TSCII, active compounds read low) was 0.983.

Work on `COc1cc(NC(=O)Nc2ccc(OC(F)(F)F)cc2)cc(C(F)(F)F)c1` yielded a normalized growth (S. cerevisiae deletion strains, locus YAL013W, strain DEP1, active compounds read low) of 0.987, a normalized growth (S. cerevisiae deletion strains, locus YBR229C, strain ROT2, active compounds read low) of 0.987 and a normalized growth [9] of 0.997. It also gave a normalized growth (S. cerevisiae deletion strains, locus YDL134C, strain PPH21, active compounds read low) of 1.01, a normalized growth (S. cerevisiae deletion strains, locus YDR150W, strain NUM1, active compounds read low) of 0.971 and a normalized growth (S. cerevisiae deletion strains, locus YEL061C, strain CIN8, active compounds read low) of 0.961. The normalized growth [10] was 0.984, the normalized growth [1] was 0.895 and the normalized growth (S. cerevisiae deletion strains, locus YHR087W, strain rtc3, active compounds read low) was 0.984. It also gave a normalized growth (S. cerevisiae deletion strains, locus YJL187C, strain SWE1, active compounds read low) of 1.01, a normalized growth (S. cerevisiae deletion strains, locus YJR043C, strain POL32, active compounds read low) of 0.999 and a normalized growth [11] of 1. It also gave a normalized growth (S. cerevisiae deletion strains, locus YLR039C, strain RIC1, active compounds read low) of 0.895, a normalized growth (S. cerevisiae deletion strains, locus YLR058C, strain SHM2 (second series), active compounds read low) of 1 and a normalized growth (S. cerevisiae deletion strains, locus YLR085C, strain ARP6, active compounds read low) of 0.951. For the same compound, the normalized growth (S. cerevisiae deletion strains, locus YLR262C, strain YPT6, active compounds read low) was 0.968, the normalized growth (S. cerevisiae deletion strains, locus YML094W, strain GIM5, active compounds read low) was 0.919 and the normalized growth (S. cerevisiae deletion strains, locus YMR219W, strain ESC1, active compounds read low) was 1.02. For the same compound, the normalized growth [12] was 0.991, the normalized growth [13] was 0.864 and the normalized growth [14] was 0.987. The normalized growth (S. cerevisiae deletion strains, locus YNL298W, strain CLA4 (second series), active compounds read low) was 0.923, the normalized growth [15] was 1.01 and the normalized growth (S. cerevisiae deletion strains, locus YNR030W, strain Alg12, active compounds read low) was 0.935. For the same compound, the normalized growth (S. cerevisiae deletion strains, locus YOL006C, strain TOP1, active compounds read low) was 0.996, the normalized growth [16] was 0.928 and the normalized growth [17] was 0.893. The normalized growth (S. cerevisiae deletion strains, locus YPR135W, strain CTF4, active compounds read low) was 1 and the normalized growth (S. cerevisiae strains, strain wild type, active compounds read low) was 1.01.

`CNCCNS(=O)(=O)c1cccc2cnccc12` showed a normalized growth (S. cerevisiae deletion strains, locus YAL040C, strain CLN3, active compounds read low) of 1, a normalized growth (S. cerevisiae deletion strains, locus YCL061C, strain MRC1 (second series), active compounds read low) of 1 and a normalized growth (S. cerevisiae deletion strains, locus YDR363W, strain ESC2, active compounds read low) of 1.03. The normalized growth (S. cerevisiae deletion strains, locus YER002W, strain NOP16, active compounds read low) was 1, the normalized growth [10] was 1.02 and the normalized growth [11] was 1.01. It also gave a normalized growth [12] of 0.998, a normalized growth [13] of 1 and a normalized growth [14] of 1.01. It also gave a normalized growth (S. cerevisiae deletion strains, locus YNL175C, strain NOP13, active compounds read low) of 1.01, a normalized growth (S. cerevisiae deletion strains, locus YNL197C, strain WHI3, active compounds read low) of 1.04 and a normalized growth (S. cerevisiae deletion strains, locus YNL224C, strain SQS1, active compounds read low) of 1. It also gave a normalized growth [15] of 1.02, a normalized growth (S. cerevisiae deletion strains, locus YOR083W, strain WHI5 (second series), active compounds read low) of 1 and a normalized growth [16] of 1.01. It also gave a normalized growth [17] of 0.999.
